Laboratory results reported in PubChem BioAssay (NCATS).
Records with an inconclusive call do not appear. Calls of active or inactive are those of the source. Unless noted, the call rests on the fitted dose curve; in most records, active means well fitted curve in the direction sought with a large enough effect; inconclusive means small, poorly fitted or top-dose-only effect, or another doubt; inactive means no such curve, though single readings can be large; an effect the other way counts as inactive or inconclusive.

Tests used:
[1] = target: Rap guanine nucleotide exchange factor 3 (Homo sapiens) (UniProt O95398); assay: Confirmatory qHTS for antagonist of cAMP-regulated guanine nucleotide exchange factor 3 (EPAC1) (AID 1645880); details: EPAC1 Rap1B-BODIPY-GDP exchange, fluorescence; activity, negative = inhibition: at 115 µM (top of the series); further: nearly all actives have a fitted effect of over 55% in size; further: potency means the concentration at half of the fitted maximal effect;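 on activity, negative = inhibition: plate controls were DMSO only for no effect and full effect of the ATA control for full effect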
In short: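 Nucleotide exchange uses 100 nM EPAC1, 250 nM RAP1B-BODIPY-GDP and 50 uM GDP, with compounds in a concentration-titration series. After 5 min at room temperature, fluorescence (480 nm ex/540 nm em) is read every 5 min for 30 min. Data are normalized to control ATA and DMSO.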

[2] = target: Rap guanine nucleotide exchange factor 3 (Homo sapiens) (UniProt O95398); assay: Counterscreen qHTS for antagonist of cAMP-regulated guanine nucleotide exchange factor 3 (EPAC1) (AID 1645888);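 further: fluorescence loss as bound BODIPY-GDP is released from Rap1B; % of control where 0% means no effect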
In short: (§1)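 Measured: fluorescence of BODIPY-GDP bound to Rap1B, which falls as exchange proceeds. Conditions include 50 uM competing GDP, 5 and 30 min reads, and a later cAMP challenge for antagonist detection.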

[3] = target: Rap guanine nucleotide exchange factor 4 (Homo sapiens) (UniProt Q8WZA2); assay: Confirmatory qHTS for antagonist of cAMP-regulated guanine nucleotide exchange factor 4 (EPAC2) (AID 1645885); further: nearly all actives have a fitted effect of over 25% in size; further: potency means the concentration at half of the fitted maximal effect
[4] = target: Rap guanine nucleotide exchange factor 3 (Homo sapiens) (UniProt O95398); assay: Counterscreen qHTS for agonist of cAMP-regulated guanine nucleotide exchange factor 3 (EPAC1) (AID 1645889); further: nearly all actives have a fitted effect of over 40% in size; further: potency means the concentration at half of the fitted maximal effect; on activation: % of control where 0% means no effect
In short: as §1

[5] = target: Tumor susceptibility gene 101 protein (Homo sapiens) (UniProt Q99816); assay: qHTS Assay for Iinhibitors of HIV-1 Budding by Blocking the Interaction of PTAP/TSG101: Hit Validation (AID 651600); further: nearly all actives have a fitted effect of over 70% in size; further: potency means the concentration at half of the fitted maximal effect
In short: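 Fluorescence polarization binding assay: Tsg101 binding domain (10 uM final) pre-dispensed with compounds, then FITC-labeled PTAP-motif peptide (50 nM final) added; 20 min at r.t. in HEPES pH 7.5 buffer with NaCl, Tween 20, EDTA, TCEP.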

[6] = target: Lysosomal acid glucosylceramidase (Homo sapiens) (UniProt P04062); assay: Glucocerebrosidase-p2 (AID 348; in the data active means potency below about 10 µM; further: potency means the concentration at half of the fitted maximal effect); details: purified GBA, blue fluorogenic substrate, 40 min
In short: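 Compounds titrated from 0.6 nM upwards against 0.2 nM enzyme in pH 5.9 citric acid/KH2PO4, taurocholate, tween-20; blue fluorogenic substrate 80 uM, 40 min room temperature, stopped and read Ex 365/Em 440 for AC50.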

[7] = AP1 Signaling Pathway (AID 357; active means well fitted curve in either direction with a large enough effect, not every such curve was filed as active;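 further: ME-180 reporter cells stimulated with EGF at its EC50 level; on the % scale 0 is the no-effect control and ±100 the full control effect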); details: ME-180 (cervical carcinoma) AP-1-bla reporter, EGF-induced, beta-lactamase ratio, 5 h; at 7.69 µM (top of the series) unless noted
In short: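 A ratiometric CCF4 readout (405 nm excitation; 460 and 530 nm emission) quantified AP-1-driven beta-lactamase in ME-180 cells after 5 h with compound and EC50 EGF; AC50 values were derived for activators and inhibitors.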

[8] = target: Cytochrome P450 1A2 (Homo sapiens) (UniProt P05177); assay: p450-cyp1a2 (AID 410; calls by dose curve; further: potency means the concentration at half of the fitted maximal effect)
In short: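 Inhibition was calculated relative to 57 uM furafylline (full inhibition). The reaction used human CYP1A2 at 20nM with Luciferin-ME at its Km, 100uM, driven by an NADPH-regenerating system for 60 min at room temperature.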

[9] = NFAT Signaling Pathway (AID 444; active means well fitted curve in either direction with a large enough effect, not every such curve was filed as active;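 further: carbachol stimulus at about its EC50 of 1 µM final; on the % scale 0 is the no-effect control and ±100 the full control effect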); details: Jurkat NFAT-bla M1, carbachol, beta-lactamase ratio, 5 h; at 7.69 µM (top of the series) unless noted
In short: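 Jurkat cells carrying an NFAT-driven β-lactamase reporter and co-transfected muscarinic M1 receptor were treated with compound plus carbachol (1 uM final, an EC50 level) for 5 h at 37 °C. CCF4 loading followed for 1 h at RT; 460/530 nm ratio gave %activity.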

[10] = target: Glucocorticoid receptor (Homo sapiens) (UniProt P04150); assay: GR-GFP Redistribution (AID 450;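 active means compounds whose dose series gives a full or clear partial fitted curve of increased nuclear translocation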; further: potency means the concentration at half of the fitted maximal effect); details: U2OS GR-GFP nuclear translocation, laser cytometry, 2 h
[11] = target: Glucocorticoid receptor (Homo sapiens) (UniProt P04150); assay: GR-EFC Redistribution (AID 451; calls by dose curve; further: potency means the concentration at half of the fitted maximal effect); details: CHO-K1 GR-EFC translocation, beta-gal luminescence, 2 h
In short: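 CHO-K1 cells stably expressing nuclear-localized β-gal enzyme acceptor and GR fused C-terminally to the enzyme donor fragment; ligand-driven nuclear translocation restores β-gal by complementation. Compounds titrated up to 46 uM final, 2 h at 37 °C; luminescence read.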

[12] = target: Mitogen-activated protein kinase 10 (Mus musculus) (UniProt Q61831); assay: JNK3 AlphaScreen Assay (AID 530; active means well fitted curve in either direction with a large enough effect, not every such curve was filed as active;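 further: kinase came from lysate of stimulated human HepG2 cells; signal reports phosphorylation of biotinylated GST-cJun 1-79 at Ser73 with 10 µM ATP; on the % scale 0 is the no-effect control and ±100 the full control effect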)
In short: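 JNK3 came from HepG2 lysates pre-activated with IL-1beta and TNF-alpha and phosphorylated biotinylated GST-cJun (1-79) at 10 uM ATP, pH 7.6, room temperature. Compounds were titrated. AlphaScreen signal used anti-phospho-cJun (Ser73) antibody.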

[13] = target: 3',5'-cyclic-AMP phosphodiesterase 4B (Homo sapiens) (UniProt Q07343); assay: qHTS Assay for Inhibitors of PDE-IV (AID 607; active means well fitted activation curve with a large enough effect in the main read-out, with a control signal flat, not every such curve was filed as active; further: % of control where 0% means no effect)
In short: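 Live HEK293 cells with a modified cyclic nucleotide-gated (CNG) channel report intracellular cAMP via membrane-potential dye fluorescence (ex 535/em 590 nm). Endogenous PDE-IV was targeted. Compounds were tested at up to 22.9 uM final; RO 20-1724 100 uM served as control.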

[14] = target: Cytochrome P450 2C19 (Homo sapiens) (UniProt P33261); assay: qHTS Assay for Inhibitors and Substrates of Cytochrome P450 2C19 (AID 899); further: potency means the concentration at half of the fitted maximal effect; nearly all actives have a fitted effect of over 60% in size
In short: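 In 50mM KPO4, the reaction held 5nM enzyme and KM-level (10uM) Luciferin-H EGE; it ran 60 min at 37C after NADPH regeneration and a 10 min compound preincubation. Luminescence values were scaled to 57uM ketoconazole as complete inhibition.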

[15] = target: Cytochrome P450 2C9 (Homo sapiens) (UniProt P11712); assay: qHTS Assay for Inhibitors and Substrates of Cytochrome P450 2C9 (AID 883); further: potency means the concentration at half of the fitted maximal effect; nearly all actives have a fitted effect of over 60% in size
In short: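 CYP2C9 deoxyluciferin hydroxylation, 37C, 60 min with NADPH regeneration; 10nM enzyme, 100uM Luciferin-H (KM). Glo detection reagent stopped reaction; luminescence normalized to sulphaphenazole (57uM) full inhibition.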

[16] = target: Cytochrome P450 3A4 (Homo sapiens) (UniProt P08684); assay: qHTS Assay for Inhibitors and Substrates of Cytochrome P450 3A4 (AID 884); further: potency means the concentration at half of the fitted maximal effect; nearly all actives have a fitted effect of over 50% in size
In short: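 20 nM human CYP3A4 with 25 uM Luciferin-PPXE (at KM) in 200 mM KPO4, preincubated 10 min with compound; NADPH regeneration started a 60 min RT reaction. Luciferin detected by luminescence, normalized to 57 uM ketoconazole as full inhibition.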

[17] = target: Cytochrome P450 3A4 (Homo sapiens) (UniProt P08684); assay: qHTS Assay for Activators of Cytochrome P450 3A4 (AID 885); further: nearly all actives have a fitted effect of over 65% in size
In short: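 Quantitative HTS format: compounds preincubated with 20nM human CYP3A4 and Luciferin-PPXE substrate at KM, reaction started by NADPH regeneration, stopped after 60 min, luciferase luminescence read 20 min later.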

[18] = Stat Signaling Pathway (AID 446; active means well fitted curve in either direction with a large enough effect, not every such curve was filed as active;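 further: ME-180 cervical cancer cells given 40 pM IL-6 alongside compound; SIE-controlled beta-lactamase reporter measured as 460/530 nm FRET emission ratio; on the % scale 0 is the no-effect control and ±100 the full control effect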)
In short: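 IL-6/STAT signaling read in ME-180 cells via an SIE beta-lactamase reporter. Stimulus was 40 pM IL-6 (its AC50) for 5 hrs, so both activation and inhibition register.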

[19] = target: Cytochrome P450 2D6 (Homo sapiens) (UniProt P10635); assay: qHTS Assay for Inhibitors and Substrates of Cytochrome P450 2D6 (AID 891); further: potency means the concentration at half of the fitted maximal effect; nearly all actives have a fitted effect of over 60% in size
In short: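 Human CYP2D6 (5 nM) with 30 uM Luciferin-ME EGE (at Km) in 100 mM KPO4, compound preincubated 10 min, then NADPH regeneration system for 60 min at room temperature. Luciferin read by luminescence; normalized to 1.43 uM quinidine.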

[20] = target: Dual specificity protein kinase CLK4 (Homo sapiens) (UniProt Q9HAZ1); assay: qHTS Assay for Inhibitors of CDC-like Kinase 4 (ADP-FP Assay) (AID 1795); further: on the % scale 0 is the no-effect control and ±100 the full control effect; nearly all actives have a fitted effect of over 60% in size
In short: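 Recombinant human Clk4 (6.25 nM) phosphorylated RS repeat peptide (100 uM) with 1 uM ATP in Tris pH 7.5/MgCl2/EGTA/DTT/Triton buffer for one hour. ADP was quantified by Transcreener competitive fluorescence polarization against an ADP calibration curve.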

[21] = qHTS for Inhibitors of the vitamin D receptor (VDR): Hit Validation using a Texas Red Assay (AID 602201); further: potency means the concentration at half of the fitted maximal effect
In short: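 Fluorescence polarization (Ex 595/Em 615 nm) of Texas Red (7 nM) with 1.5 uM VDR-LBD and LG19078 (final concentrations). Compounds were incubated for 2 hours at room temperature.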

Chain of Tumor susceptibility gene 101 protein (Homo sapiens) (Q99816 whole entry, looked up, the tested form may be a part): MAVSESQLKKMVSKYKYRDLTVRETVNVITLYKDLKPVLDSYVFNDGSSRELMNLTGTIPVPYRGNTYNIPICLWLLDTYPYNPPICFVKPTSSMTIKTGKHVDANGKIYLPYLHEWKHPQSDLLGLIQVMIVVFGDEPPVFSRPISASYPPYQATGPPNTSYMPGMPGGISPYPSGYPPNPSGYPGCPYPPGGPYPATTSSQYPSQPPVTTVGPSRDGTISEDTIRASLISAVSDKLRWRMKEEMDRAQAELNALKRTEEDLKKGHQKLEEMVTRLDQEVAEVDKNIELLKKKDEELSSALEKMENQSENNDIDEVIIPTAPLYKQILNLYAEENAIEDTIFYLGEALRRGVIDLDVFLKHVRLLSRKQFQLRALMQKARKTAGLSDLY
Chain of Rap guanine nucleotide exchange factor 4 (Homo sapiens) (Q8WZA2 whole entry, looked up): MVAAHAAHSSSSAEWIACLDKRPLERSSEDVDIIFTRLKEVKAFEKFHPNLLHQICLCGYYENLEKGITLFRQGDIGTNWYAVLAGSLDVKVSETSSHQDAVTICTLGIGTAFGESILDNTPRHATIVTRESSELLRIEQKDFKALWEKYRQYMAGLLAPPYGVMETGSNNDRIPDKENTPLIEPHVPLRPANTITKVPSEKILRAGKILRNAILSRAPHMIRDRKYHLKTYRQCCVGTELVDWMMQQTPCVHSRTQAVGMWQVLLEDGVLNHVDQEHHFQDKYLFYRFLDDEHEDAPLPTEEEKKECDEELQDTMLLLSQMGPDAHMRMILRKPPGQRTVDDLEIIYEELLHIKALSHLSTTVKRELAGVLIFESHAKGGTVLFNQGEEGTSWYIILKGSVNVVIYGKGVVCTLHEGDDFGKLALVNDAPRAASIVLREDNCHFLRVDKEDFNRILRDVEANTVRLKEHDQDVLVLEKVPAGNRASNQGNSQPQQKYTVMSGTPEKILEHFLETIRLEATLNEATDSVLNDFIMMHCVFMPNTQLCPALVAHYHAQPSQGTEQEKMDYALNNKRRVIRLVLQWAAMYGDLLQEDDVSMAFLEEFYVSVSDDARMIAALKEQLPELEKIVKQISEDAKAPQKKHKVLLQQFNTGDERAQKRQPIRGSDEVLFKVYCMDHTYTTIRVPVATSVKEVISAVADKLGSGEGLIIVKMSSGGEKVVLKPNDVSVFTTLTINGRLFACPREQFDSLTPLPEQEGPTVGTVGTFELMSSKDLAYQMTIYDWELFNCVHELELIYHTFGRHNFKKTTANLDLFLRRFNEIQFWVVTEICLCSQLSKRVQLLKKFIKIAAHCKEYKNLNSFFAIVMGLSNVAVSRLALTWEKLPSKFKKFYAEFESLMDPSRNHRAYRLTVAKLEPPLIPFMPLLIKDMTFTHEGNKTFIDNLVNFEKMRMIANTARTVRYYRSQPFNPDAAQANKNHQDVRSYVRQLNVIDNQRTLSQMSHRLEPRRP
Chain of Glucocorticoid receptor (Homo sapiens) (P04150 whole entry, looked up, the tested form may be a part): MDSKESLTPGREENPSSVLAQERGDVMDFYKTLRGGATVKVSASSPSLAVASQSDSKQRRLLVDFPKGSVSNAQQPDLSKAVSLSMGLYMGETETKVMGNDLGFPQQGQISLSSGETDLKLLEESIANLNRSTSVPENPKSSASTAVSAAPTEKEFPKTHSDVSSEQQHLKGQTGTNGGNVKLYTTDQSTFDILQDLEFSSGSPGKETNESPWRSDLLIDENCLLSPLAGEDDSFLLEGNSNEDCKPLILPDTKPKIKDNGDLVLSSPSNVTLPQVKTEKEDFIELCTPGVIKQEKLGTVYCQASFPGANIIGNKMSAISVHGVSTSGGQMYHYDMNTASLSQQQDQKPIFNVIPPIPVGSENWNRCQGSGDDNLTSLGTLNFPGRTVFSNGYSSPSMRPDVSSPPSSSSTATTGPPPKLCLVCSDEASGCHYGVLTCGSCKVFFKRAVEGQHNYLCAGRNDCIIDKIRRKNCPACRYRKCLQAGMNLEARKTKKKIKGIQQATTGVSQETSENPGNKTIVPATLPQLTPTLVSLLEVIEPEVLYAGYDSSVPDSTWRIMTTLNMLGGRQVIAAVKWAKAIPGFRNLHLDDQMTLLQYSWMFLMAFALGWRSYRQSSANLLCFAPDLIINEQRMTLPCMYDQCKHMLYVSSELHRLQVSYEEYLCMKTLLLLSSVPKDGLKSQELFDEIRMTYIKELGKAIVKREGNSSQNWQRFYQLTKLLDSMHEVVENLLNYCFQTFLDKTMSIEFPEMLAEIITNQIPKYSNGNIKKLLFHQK
Chain of Cytochrome P450 1A2 (Homo sapiens) (P05177 whole entry, looked up): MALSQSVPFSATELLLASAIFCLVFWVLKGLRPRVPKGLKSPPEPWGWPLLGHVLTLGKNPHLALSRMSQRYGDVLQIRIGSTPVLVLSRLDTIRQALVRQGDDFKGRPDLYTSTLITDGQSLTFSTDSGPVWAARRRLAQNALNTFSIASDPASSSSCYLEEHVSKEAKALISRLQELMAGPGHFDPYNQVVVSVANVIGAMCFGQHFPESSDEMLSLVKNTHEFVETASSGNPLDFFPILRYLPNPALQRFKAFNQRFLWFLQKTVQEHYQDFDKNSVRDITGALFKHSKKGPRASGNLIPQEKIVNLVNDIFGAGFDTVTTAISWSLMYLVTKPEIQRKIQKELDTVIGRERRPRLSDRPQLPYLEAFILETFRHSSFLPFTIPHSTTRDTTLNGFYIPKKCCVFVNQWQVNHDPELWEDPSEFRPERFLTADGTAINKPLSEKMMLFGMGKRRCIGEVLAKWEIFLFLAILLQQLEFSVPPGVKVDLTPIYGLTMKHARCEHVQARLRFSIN
Chain of Cytochrome P450 3A4 (Homo sapiens) (P08684 whole entry, looked up): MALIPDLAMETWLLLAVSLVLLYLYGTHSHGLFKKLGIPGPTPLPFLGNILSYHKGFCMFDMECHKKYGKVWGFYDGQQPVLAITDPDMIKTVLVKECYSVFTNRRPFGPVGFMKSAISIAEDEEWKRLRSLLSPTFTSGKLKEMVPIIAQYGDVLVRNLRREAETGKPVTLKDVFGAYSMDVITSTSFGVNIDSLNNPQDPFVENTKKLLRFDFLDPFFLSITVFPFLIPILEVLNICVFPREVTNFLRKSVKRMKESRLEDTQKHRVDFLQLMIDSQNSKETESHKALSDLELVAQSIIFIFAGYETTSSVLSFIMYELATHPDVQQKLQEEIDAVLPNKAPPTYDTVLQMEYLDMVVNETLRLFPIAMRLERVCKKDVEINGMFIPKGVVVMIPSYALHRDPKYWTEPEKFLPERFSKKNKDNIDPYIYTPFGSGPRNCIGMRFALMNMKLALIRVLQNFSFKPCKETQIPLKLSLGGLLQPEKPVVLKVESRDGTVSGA
Chain of Lysosomal acid glucosylceramidase (Homo sapiens) (P04062 whole entry, looked up): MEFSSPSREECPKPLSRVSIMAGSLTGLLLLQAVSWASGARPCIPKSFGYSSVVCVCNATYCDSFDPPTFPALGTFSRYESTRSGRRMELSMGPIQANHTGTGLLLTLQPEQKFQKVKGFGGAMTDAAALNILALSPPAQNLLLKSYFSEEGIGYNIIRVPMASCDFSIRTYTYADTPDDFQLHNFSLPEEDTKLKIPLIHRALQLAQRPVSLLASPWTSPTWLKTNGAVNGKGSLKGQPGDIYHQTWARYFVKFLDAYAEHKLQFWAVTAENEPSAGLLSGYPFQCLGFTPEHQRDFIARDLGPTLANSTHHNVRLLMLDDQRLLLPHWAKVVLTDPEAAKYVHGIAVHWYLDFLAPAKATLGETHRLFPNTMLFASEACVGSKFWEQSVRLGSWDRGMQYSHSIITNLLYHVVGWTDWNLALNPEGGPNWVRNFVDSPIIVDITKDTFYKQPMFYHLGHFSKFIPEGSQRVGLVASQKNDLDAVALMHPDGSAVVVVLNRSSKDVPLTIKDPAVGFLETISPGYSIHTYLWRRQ
Chain of Rap guanine nucleotide exchange factor 3 (Homo sapiens) (O95398 whole entry, looked up): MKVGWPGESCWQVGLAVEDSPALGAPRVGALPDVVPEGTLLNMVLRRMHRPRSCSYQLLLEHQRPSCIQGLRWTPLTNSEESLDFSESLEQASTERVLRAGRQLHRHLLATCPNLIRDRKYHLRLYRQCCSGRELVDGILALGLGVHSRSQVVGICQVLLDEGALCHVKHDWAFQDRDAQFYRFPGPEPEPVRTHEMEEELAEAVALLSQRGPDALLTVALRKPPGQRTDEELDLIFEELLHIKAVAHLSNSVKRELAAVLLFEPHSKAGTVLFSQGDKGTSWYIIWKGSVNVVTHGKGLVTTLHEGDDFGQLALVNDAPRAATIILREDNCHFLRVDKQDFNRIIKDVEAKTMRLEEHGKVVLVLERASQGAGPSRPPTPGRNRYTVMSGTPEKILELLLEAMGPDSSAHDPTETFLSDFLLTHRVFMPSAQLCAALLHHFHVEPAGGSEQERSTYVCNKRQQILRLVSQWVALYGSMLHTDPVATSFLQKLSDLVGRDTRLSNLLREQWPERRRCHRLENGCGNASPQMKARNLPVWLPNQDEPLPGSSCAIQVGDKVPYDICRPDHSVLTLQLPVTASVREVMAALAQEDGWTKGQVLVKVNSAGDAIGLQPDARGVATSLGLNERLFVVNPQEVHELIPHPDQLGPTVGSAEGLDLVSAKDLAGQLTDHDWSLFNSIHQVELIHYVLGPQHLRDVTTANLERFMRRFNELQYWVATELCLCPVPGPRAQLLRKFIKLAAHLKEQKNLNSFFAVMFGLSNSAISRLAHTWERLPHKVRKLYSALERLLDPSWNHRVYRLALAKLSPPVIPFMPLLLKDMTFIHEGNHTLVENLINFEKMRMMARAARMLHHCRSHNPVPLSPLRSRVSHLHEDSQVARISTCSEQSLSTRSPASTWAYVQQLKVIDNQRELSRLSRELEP

Cc1ccc(-c2nc(S(=O)(=O)c3ccc(C)cc3)c(N3CCOCC3)o2)cc1
inactive: Potency [1] | Potency [2]

CC1CC1c1ccc(/C=C(\C#N)C(=O)Nc2cc(Cl)ccc2Cl)o1 (stereo not drawn)
inactive: Potency [1] | Potency [3] | Potency [2] | Potency [4]

Cc1ccc2c(c1)N(Cc1cccc(F)c1)C(=O)C(C)O2 (stereo not drawn)
inactive: Potency [1] | Potency [2]

Cc1cc(/C=C2\SC(=S)N(Cc3ccco3)C2=O)c(C)n1-c1cccnc1
active: Potency [5] 25.9 µM | Potency [3] 84.9 µM
inactive: Potency [1] | Potency [2]

N=C(N)c1ccc(N=Nc2c(O)ccc3c2[nH]c2ccccc23)cc1
active: Potency [8] 1.58 µM | Potency [14] 1.26 µM | Potency [1] 56.2 µM
inactive: Potency [6] > 11.4 µM | activity change, negative = inhibition [7] 13.5% | activity change, negative = inhibition [9] 8.15% | Potency [10] > 46 µM | Potency [11] > 9.22 µM | activity change, negative = inhibition [12] -6.35% [at 11.4 µM] | Potency [13] | Potency [3] | activity change, negative = inhibition [2] -5.36% [at 30.8 µM] | activation [4] 33.2% [at 30.8 µM]

Cc1c2ccccc2nc2c(F)c(NCCO)c(F)c(F)c12
inactive: Potency [1] | Potency [3] | Potency [2]
active: Potency [5] 8.19 µM

CCCCn1c(=O)[nH]c2nc3cc(N)ccc3nc2c1=O
inactive: Potency [1] | Potency [3] | activity change, negative = inhibition [2] 79.1% [at 30.8 µM]
active: Potency [5] 6.51 µM | Potency [4] 12.6 µM

COc1ccccc1N1CCN(C(=O)c2ccc(S(=O)(=O)N3CCCC3)cc2)CC1
inactive: Potency [1] | Potency [3] | Potency [2] | Potency [4]

Clc1ccccc1NN(Cc1ccncc1)c1ccccc1Cl
active: Potency [8] 5.01 µM | Potency [15] 1.58 µM | Potency [16] 0.251 µM | Potency [14] 1.26 µM | Potency [3] 16.9 µM
inactive: Potency [6] > 11.4 µM | activity change, negative = inhibition [7] -14.2% | Potency [10] > 46 µM | Potency [11] > 9.22 µM | activity change, negative = inhibition [12] 3.26% [at 11.4 µM] | Potency [13] | activity change, positive = activation [17] -76.6% [at 11.4 µM] | Potency [1] | Potency [2]

Nc1ccc2nc3c(=O)n(C4CCCCC4)c(=O)[nH]c3nc2c1
inactive: Potency [1] | Potency [3] | Potency [2]
active: Potency [5] 6.51 µM | Potency [4] 22.4 µM

CCOc1ccc(C(=O)CCc2nc3ccccc3s2)cc1
inactive: Potency [1] | activity change, negative = inhibition [2] -7.41% [at 30.8 µM]

CCOc1ccc(-c2nn(-c3ccccc3)cc2/C=C2\SC(=S)N(C3CCS(=O)(=O)C3)C2=O)cc1 (stereo not drawn)
inactive: Potency [1] | Potency [2]

O=C(O)c1cc(Cl)ccc1-c1ccc(/C=C/c2cc(C(F)(F)F)[nH]c(=O)n2)o1
inactive: Potency [5] | Potency [1] | Potency [3] | activity change, negative = inhibition [2] 144% [at 30.8 µM]
active: Potency [4] 12.6 µM

CCNc1ncc2nc(-c3cccs3)c(=O)n(CCC#N)c2n1
inactive: Potency [6] > 11.4 µM | activity change, negative = inhibition [7] -3.58% | activity change, negative = inhibition [9] -2.96% | outcome [18] | Potency [10] > 9.22 µM | Potency [11] > 46 µM | Potency [12] | outcome [17] | Potency [20] | Potency [1] | Potency [3]
active: Potency [8] 3.16 µM | Potency [16] 6.31 µM | Potency [19] 1.26 µM

CC[n+]1c(/C=C/C=C/N(C(C)=O)c2ccccc2)sc2ccccc21
active: Potency [1] 84.9 µM
inactive: Potency [2]

O=c1c(/C=C(\O)c2ccccc2)nc2ccccc2n1-c1ccccc1
active: Potency [5] 16.3 µM
inactive: Potency [1] | Potency [3] | activity change, negative = inhibition [2] -1.75% [at 30.8 µM]

c1ccc(Oc2nc(-c3cccnc3)nc3ccccc23)cc1
inactive: Potency [1] | Potency [2]

CC(C)(C)c1ccc(-n2nc(C#N)c(Cl)cc2=O)cc1
inactive: Potency [2]
active: Potency [21] 15.8 µM | Potency [1] 42.6 µM | Potency [3] 0.338 µM

CC(=O)N1CCC2(CCCN(c3ccc(-c4ccccc4)cc3)C2)CC1
inactive: Potency [6] > 11.4 µM | activity change, negative = inhibition [7] -10.1% | activity change, negative = inhibition [9] -24.3% | outcome [18] | Potency [11] > 46 µM | Potency [12] | Potency [13] | Potency [1] | Potency [3]

O=C1CCN2C=Nc3cccc4ccc1c2c34
inactive: Potency [1] | Potency [3] | activity change, negative = inhibition [2] 142% [at 30.8 µM]
active: Potency [5] 6.51 µM | Potency [4] 11.2 µM

CN1CC=C2C(C#N)=C(N)C(C#N)(C#N)C(c3ccsc3)C2C1 (stereo not drawn)
inactive: Potency [1] | Potency [2]
